Screening data (PubChem)
Sfp PPTase inh: Sfp phosphopantetheinyl transferase inhibition. Potency, µM, inactives show largest response in the series, negative = inhibition, most hits filed as inhibitors. AID 1490. actives 3.5% (n = 310,000). Q9F4F7. Biochemical Sfp PPTase activity, qHTS;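 note: the enzyme is Sfp with the accession as filed and its product quenches rhodamine fluorescence; 0% = enzyme reaction without inhibitor and -100% = no enzyme wells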
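Fluorescence-quenching assay with 15 nM Sfp, 5 uM rhodamine-CoA and 12.5 uM BHQ-2-labelled ybbR peptide in pH 7.6 Hepes/MgCl2 buffer. Enzyme was pre-incubated with compound for 15 min at room temperature. Rate was taken from the 30-min fluorescence change (525/598 nm).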
BAZ2B block: blocks human BAZ2B; Q9UIF8; Potency, µM (doses to about 114 µM), without a hit: top-dose activity change, negative = inhibition, hits mostly inhibitors; AlphaScreen BAZ2B-H3K14Ac peptide displacement; AID 504333; actives 4.4% (n = 360,000); note: % is set by controls: 0 for no effect and ±100 for the full control effect; nearly all actives have a fitted effect of over 60% in size
Target sequence (Q9UIF8 whole entry, looked up): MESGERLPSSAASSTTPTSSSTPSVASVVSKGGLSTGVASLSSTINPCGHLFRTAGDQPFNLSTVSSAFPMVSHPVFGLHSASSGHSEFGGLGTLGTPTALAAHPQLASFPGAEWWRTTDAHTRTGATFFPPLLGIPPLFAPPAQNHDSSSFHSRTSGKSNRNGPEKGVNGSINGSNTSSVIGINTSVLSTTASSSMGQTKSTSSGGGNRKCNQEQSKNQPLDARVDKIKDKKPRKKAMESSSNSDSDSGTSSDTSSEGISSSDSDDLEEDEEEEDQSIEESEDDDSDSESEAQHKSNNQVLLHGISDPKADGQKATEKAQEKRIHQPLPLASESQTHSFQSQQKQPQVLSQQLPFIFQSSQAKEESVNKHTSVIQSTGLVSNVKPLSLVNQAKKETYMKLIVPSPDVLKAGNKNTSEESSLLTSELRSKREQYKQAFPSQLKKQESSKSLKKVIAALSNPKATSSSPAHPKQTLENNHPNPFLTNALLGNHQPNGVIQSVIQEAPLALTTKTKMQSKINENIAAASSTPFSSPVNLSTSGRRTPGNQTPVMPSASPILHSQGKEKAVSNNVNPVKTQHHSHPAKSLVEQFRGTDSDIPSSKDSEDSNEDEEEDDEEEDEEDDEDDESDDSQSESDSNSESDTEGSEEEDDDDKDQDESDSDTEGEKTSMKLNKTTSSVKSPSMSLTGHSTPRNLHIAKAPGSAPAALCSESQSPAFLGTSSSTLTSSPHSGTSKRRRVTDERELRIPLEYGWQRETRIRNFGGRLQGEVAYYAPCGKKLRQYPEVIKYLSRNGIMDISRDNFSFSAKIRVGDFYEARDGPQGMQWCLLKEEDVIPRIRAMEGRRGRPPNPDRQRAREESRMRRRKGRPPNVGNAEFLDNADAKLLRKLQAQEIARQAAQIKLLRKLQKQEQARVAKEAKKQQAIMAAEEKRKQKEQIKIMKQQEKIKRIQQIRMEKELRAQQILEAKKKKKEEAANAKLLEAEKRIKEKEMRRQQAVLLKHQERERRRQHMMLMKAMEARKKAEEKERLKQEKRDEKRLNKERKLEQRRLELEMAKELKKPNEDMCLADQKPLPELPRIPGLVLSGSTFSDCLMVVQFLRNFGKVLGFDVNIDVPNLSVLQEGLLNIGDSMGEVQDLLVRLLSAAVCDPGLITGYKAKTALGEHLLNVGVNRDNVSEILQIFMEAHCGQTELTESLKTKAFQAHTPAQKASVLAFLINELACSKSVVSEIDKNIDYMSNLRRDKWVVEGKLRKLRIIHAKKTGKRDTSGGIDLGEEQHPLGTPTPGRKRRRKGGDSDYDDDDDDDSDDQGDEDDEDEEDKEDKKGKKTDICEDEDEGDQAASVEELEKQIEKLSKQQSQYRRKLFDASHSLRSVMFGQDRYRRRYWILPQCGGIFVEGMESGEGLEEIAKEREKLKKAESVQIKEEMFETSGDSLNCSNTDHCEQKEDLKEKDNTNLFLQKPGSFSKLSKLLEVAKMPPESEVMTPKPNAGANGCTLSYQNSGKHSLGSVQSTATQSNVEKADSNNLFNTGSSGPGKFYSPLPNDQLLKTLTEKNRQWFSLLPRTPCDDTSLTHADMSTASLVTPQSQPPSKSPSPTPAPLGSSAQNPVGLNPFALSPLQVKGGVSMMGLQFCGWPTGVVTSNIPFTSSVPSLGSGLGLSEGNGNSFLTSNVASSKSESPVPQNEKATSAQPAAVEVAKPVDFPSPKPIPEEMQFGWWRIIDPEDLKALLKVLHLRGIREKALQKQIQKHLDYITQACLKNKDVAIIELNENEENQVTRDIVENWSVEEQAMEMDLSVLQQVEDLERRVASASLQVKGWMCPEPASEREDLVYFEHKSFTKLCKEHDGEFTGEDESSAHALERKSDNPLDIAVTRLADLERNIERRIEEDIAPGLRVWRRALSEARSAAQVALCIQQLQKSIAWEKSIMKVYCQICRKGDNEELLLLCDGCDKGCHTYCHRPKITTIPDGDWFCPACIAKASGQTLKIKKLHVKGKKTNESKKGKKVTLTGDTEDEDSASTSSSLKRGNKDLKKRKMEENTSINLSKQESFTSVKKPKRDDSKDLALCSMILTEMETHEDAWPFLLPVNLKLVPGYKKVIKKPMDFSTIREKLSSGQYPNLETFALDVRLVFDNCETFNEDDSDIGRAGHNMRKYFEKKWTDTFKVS
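AlphaScreen displacement of biotin-H3(5-23)K14Ac peptide (50 nM final) from BAZ2B (50 nM final) in PBS pH 7.4, 0.01% Tween-20; complex preformed 30 min RT, then compounds (top 110 uM) 30 min RT, beads 20 min dark.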
HP1b binding inh: HP1-beta chromodomain-methylated histone interaction inhibition; Potency, µM (series often up to 114 µM), for the others: at the top dose activity change, negative = inhibition, usual class: inhibitors; AlphaScreen HP1-beta / biotin-H3K9me3 peptide binding; actives 0.56% (n = 390,000); AID 540317; P83916; note: nearly all actives have a fitted effect of over 70% in size
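HP1-beta protein (50 nM final) preincubated 30 min at room temperature with biotinylated H3(1-18)K9me3 peptide (50 nM) in PBS pH 7.4, 0.01% Tween-20, then compound added for 30 min. AlphaScreen streptavidin donor/nickel chelate acceptor beads (10 ug/mL final), 30 min dark, luminescence read.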
JMJD2A Tudor inh: JMJD2A Tudor domain (human) inhibition | O75164 | Potency, µM (titrated, usually from 114 µM), inactives show at the top dose activity change, negative = inhibition, most hits filed as inhibitors | AlphaScreen JMJD2A-Tudor / H3K4me3 peptide binding | actives 4.4% (n = 390,000) | AID 504339; note: % is set by controls: 0 for no effect and ±100 for the full control effect; nearly all actives have a fitted effect of over 50% in size
G9a inh: blocks human histone lysine methyltransferase G9a. actives 8.8% (n = 350,000). G9a H3K9 monomethylation, AlphaScreen, 2 h. Potency, µM (series often up to 102 µM), for inactives: top-dose activity, negative = inhibition, most hits filed as inhibitors. AID 504332; note: % is set by controls: 0 for no effect and ±100 for the full control effect; nearly all actives have a fitted effect of over 75% in size
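Enzyme 20 nM + cpd, 15 min RT; add b-H3K9 pep 500 nM / SAM 20 uM; 2 h RT; anti-H3K9me1 Ab 0.5 ug/mL + SA donor / anti-rabbit acceptor beads 20 ug/mL each, 10 min; AlphaScreen read.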
Starred values were filed as active, the others as inactive; ? = inconclusive; nt = not tested or not shown; ! = not active in a repeat; [ ] = dose if it differs, or a comment. A selection: hits, their analogues and other compounds. The true share with any hit is near 12%. Calls come from the whole dose curve; as a rule, active = well fitted curve in the direction sought with a large enough effect; inconclusive = small, poorly fitted or top-dose-only effect, or another doubt; inactive = no such curve, though single readings can be large; an effect the other way counts as inactive or inconclusive. Potency is the fitted concentration of half-maximal effect.

SMILES	Sfp PPTase inh	BAZ2B block	HP1b binding inh	JMJD2A Tudor inh	G9a inh
COc1cccc2cc(C(C)=O)c(=O)oc12	-13%	0%	35%	-10%	-1%[12.7 µM]
N#Cc1c(/N=C/c2ccco2)oc(-c2ccccc2)c1-c1ccccc1	-3%	-3%	-59%	28µM*	?
CC(C)C[C@@H](CN)NC(=O)c1nc[nH]c1C(=O)N[C@@H](Cc1ccccc1)C(=O)CNC[C@H](C)NC(=O)c1nc[nH]c1C(=O)N[C@@H](CC(=O)O)C(=O)O	nt	nt	63%	?	nt
COc1ccc(CCNC(=S)NNC(=O)c2c(Br)c(C)nn2C)cc1OC	9%	-19%	25%	-10%	11%
CCOc1ccc(NCc2cccn2-c2nnc(N3CCC(C(=O)NCCCN4CC(C)CC(C)C4)CC3)s2)cc1 (stereo unspecified)	10%	?	?	40µM*	45µM*
O=C(COC(=O)c1cccc(Br)c1)NCc1ccco1	nt	nt	?	18µM*	nt
Cc1ccc(NC(=O)CN(CCc2ccccc2)S(=O)(=O)c2ccccc2)c(C)c1	nt	5%	48%	6%	-2%[59 µM]
Cc1nc(SCC(=O)c2ccccc2)c(C#N)c(-c2ccco2)c1C(=O)NCc1ccco1	22µM*	4%	-3%	-36%	?
O=C1CSC(c2cn(-c3ccccc3)nc2-c2ccccc2)N1Cc1ccco1 (stereo unspecified)	4%	?	-14%	?	11µM*
CC1=C(/C=C/C(C)=C/C=C/C(C)=C/C=C/C=C(C)/C=C/C=C(C)/C=C/C(=O)[C@]2(C)CC(O)CC2(C)C)C(C)(C)CC(O)C1 (stereo partly specified)	11%	nt	nt	nt	-2%[2.33 µM]
CCN(CC)CCCNC(=O)c1nn(-c2ccc(OC)c(Cl)c2)c(=O)c2c1c1ccccc1n2C	nt	nt	13%	-25%	4%[59 µM]
Cc1cc(N2CCN(c3ccc(F)cc3)CC2)n2nc(-c3ccc(Cl)cc3)nc2n1	nt	-2%	29%	-4%	6%[59 µM]
CN(C)c1ccc(Sc2nnc(NC(=O)Nc3ccc(Cl)cc3Cl)s2)cc1	1%	-9%	26%	-16%	28µM*
CN(Cc1cnccn1)C(=O)CC1C(=O)NCCN1Cc1ccc(F)cc1Cl (stereo unspecified)	5%	-10%	19%	-14%	nt
CC(=O)NS(=O)(=O)c1ccc(NC(=O)/C=C/c2ccco2)cc1	56µM*	-22%	10%	-17%	45µM*
CCOC(=O)c1cc(S(=O)(=O)N2CCN(c3cc(Cl)ccc3C)CC2)[nH]n1	nt	?	16%[57 µM]	?	13µM*
O=C(CCS(=O)(=O)c1ccccc1)N(CCCN1CCOCC1)c1nc2c(F)cccc2s1	nt	?	35%	-11%	14µM*
CCOC(=O)c1c(-c2ccccc2)oc2ccc(N(C(C)=O)S(=O)(=O)c3ccc(CC)cc3)cc12	nt	-12%	18%	-1%	6%[59 µM]
NS(=O)(=O)c1cc(C(=O)O)cc(N2CCCC2)c1Oc1ccccc1	16%	5%	10%	-10%	18µM*!
COc1ccc(NC(=O)CNCCC2=CCCCC2)cc1	3%	7%	1%	-16%	-5%[12.7 µM]
C=CCn1c(COc2cccc(C)c2)nnc1SCC(=O)NC(=O)NCc1ccco1	25µM*	?	4%	?	?
Cn1cc(C(=O)c2ccc(Cl)cc2)cc1-c1nc2ccccc2n1C	12%	?	-16%	56µM*	nt
COc1cccc(O)c1CN1CCC(Oc2ccc(C(=O)NCc3ccccn3)cc2)CC1	26%	-1%	12%	?	0%
N#Cc1nc(-c2ccc(COc3ccccc3)o2)oc1N1CCCCC1	nt	5µM*	?	?	4.5µM*
CCNc1ncc2nc(-c3cccs3)c(=O)n(C)c2n1	-3%	nt	nt	nt	-3%[0.501 µM]
SMILES	Sfp PPTase inh	BAZ2B block	HP1b binding inh	JMJD2A Tudor inh	G9a inh
NC(=O)COC(=O)CCSc1ccc(Cl)cc1	16%	-14%	11%	3%	-8%
CCS(=O)(=O)c1ncc(N(Cc2ccccc2)Cc2ccco2)c(C(=O)Nc2ccc(C)c(C)c2)n1	nt	?	22%	-26%	?
COc1cc(C)ccc1OCCCOc1ccccc1Br	-10%	51%	68%	-13%	nt
O=C(Cc1ccc(-n2cccc2)cc1)NC1CCCCC1	-3%	4%	-1%	-15%	-29%
CC(C)(C)n1nnnc1C(c1cccnc1)N1CCN(c2cccc(C(F)(F)F)c2)CC1 (stereo unspecified)	5%	?	47%	-34%	?
CCOC(=O)c1c(-c2ccc(C)cc2)csc1NC(=O)c1nc(SC(C)C)ncc1Cl	nt	-7%	-12%	-17%	13µM*
Nc1cc2nn(-c3ccccc3)nc2cc1Cl	40µM*	-16%	33%	-9%	?
CC/C(=C/c1sc2ccc(C)cc2[n+]1CCCS(=O)(=O)[O-])SC	50µM*	?	81%	0%	45µM*
CCc1nn(CC(=O)NCCc2ccc(OC)c(OC)c2)c(=O)c2cc3occc3n12	nt	-23%	20%	-17%	-2%[59 µM]
Cc1ccc(Nc2nc(N)nc(CSc3nncn3C)n2)cc1	-5%	31%	19%	2%	29%[59 µM]
CSCc1c(C(=O)OCC(=O)c2ccc[nH]2)oc2ccccc12	nt	-11%	7%	-26%	25µM*
CCC1=C/C(=C/N(C)c2ccccc2)C(=O)S1	50µM*	-8%	?	?	25µM*
CC(C)NC[C@H](O)c1cc(O)cc(O)c1	4%	nt	nt	nt	-6%[12.7 µM]
CCN(c1ccccc1)S(=O)(=O)c1ccc(NC(=O)c2nc(SC)ncc2Cl)cc1	nt	-14%	29%	-15%	-1%[59 µM]
Cc1ccc(CN2CCC(Oc3cccc(C(=O)NCc4cccnc4)c3)CC2)o1	-10%	?	15%	-34%	?
O=C(O)c1c[nH]c2ccc(S(=O)(=O)N3CCN(c4ccc(F)cc4)CC3)cc2c1=O	20%	?	16%	?	?
C/C(=N/NC(=O)c1ccc(Cl)s1)c1cccnc1	5%	-28%	37%	-10%	2%
CN(C)CCCN(C(=O)c1ccc(S(=O)(=O)N2CCc3ccccc32)cc1)c1nc2c(Cl)cccc2s1	?	?	-14%	?	40µM*
Cn1ncc2c(Nc3cc(C(F)(F)F)ccc3Cl)ncnc21	nt	3%	23%	-17%	-10%[59 µM]
O=C1CCCC(=O)N1c1ccc(F)cc1	12%	2%	-23%	-11%	10%
Cc1cc(C)n2nc(SCC(=O)N(CCC#N)c3ccccc3F)nc2n1	nt	9%	47%	6%	8%[2.33 µM]
COc1ccc(N2CCN(C(=O)c3ccc4c(c3)NC(=O)C(CSCc3c(F)cccc3Cl)N4)CC2)cc1 (stereo unspecified)	-27%	-33%[57.1 µM]	nt	nt	32µM*
COCCn1c(=O)[nH]c(=O)c2c1nc(-c1ccc(-c3ccc(Cl)cc3[N+](=O)[O-])o1)n2Cc1ccccc1	?	?	?	?	8.9µM*
Cc1ccc(COc2ccsc2C(=O)NN)cc1	2%	-30%	23%	-15%	-7%
CS(=O)(=O)Nc1cccc(-c2cn3c(n2)SCC3)c1	9%	-34%	?	56µM*	-32%
O=c1cc(-c2ccc(O)c(O)c2)oc2ccc3ccccc3c12	nt	?	-17%	-24%	56µM*
